A number with no mark means an inactive call. Records with an inconclusive call do not appear. Active and inactive are the calls of the source. Unless noted, calls follow the shape of the dose curve; as a rule, active = well fitted curve in either direction with a large enough effect (not every such curve was filed as active); inconclusive = small, poorly fitted or top-dose-only effect, or another doubt; inactive = flat fitted curve, though single readings scatter.

Test [1] has as its target Lysosomal acid glucosylceramidase (Homo sapiens) (UniProt P04062). The test is described as follows: Glucocerebrosidase-p2 (AID 348; in the data active = potency below about 10 µM; also: potency is read from the fitted curve at half-maximal effect). To be noted: purified GBA, blue fluorogenic substrate, 40 min. In outline: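 Compounds titrated from 0.6 nM upwards against 0.2 nM enzyme in pH 5.9 citric acid/KH2PO4, taurocholate, tween-20; blue fluorogenic substrate 80 uM, 40 min room temperature, stopped and read Ex 365/Em 440 for AC50.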

Test [2] in a line: AP1 Signaling Pathway (AID 357). Also: % is scaled to controls: 0 for no effect and ±100 for the full control effect. To be noted: ME-180 AP-1-bla reporter, EGF-induced, beta-lactamase ratio, 5 h; at 7.69 µM (top of the series) unless noted. In outline:
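ME-180 cells with beta-lactamase reporter under AP-1 response element, stimulated with EC50 EGF; compounds tested in titration series, 5 h at 37 °C. CCF4 substrate added 2.5 h at room temperature; 460/530 nm emission ratio gave %activity and AC50.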

Test [3] addresses Cytochrome P450 1A2 (Homo sapiens) (UniProt P05177). Nature of the test: p450-cyp1a2 (AID 410; calls by dose curve; also: potency is read from the fitted curve at half-maximal effect). As to conditions: recombinant CYP1A2, luciferin-ME demethylation, luminescence; series mostly up to 11.4 µM. A digest of the protocol: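 Luminescent readout of luciferin formed from Luciferin-ME by human CYP1A2; data normalized against complete inhibition by 57 uM furafylline. Enzyme 20nM, substrate 100uM at Km, 100mM KPO4 buffer, 60 min reaction at room temperature.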

A short description of test [4]: NFAT Signaling Pathway (AID 444).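 Also: carbachol stimulus at about its EC50 of 1 µM final; % is scaled to controls: 0 for no effect and ±100 for the full control effect.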 As to conditions: Jurkat NFAT-bla M1, carbachol, beta-lactamase ratio, 5 h; at 7.69 µM (top of the series) unless noted. In outline:
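Jurkat cells with NFAT-driven β-lactamase reporter and co-expressed M1 receptor, stimulated with carbachol (final 1 uM, ~EC50), compound titration, 5 h at 37 °C. CCF4 loaded 1 h at RT; 460/530 nm ratio gave %activity and AC50.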

Test [5] is described as follows: Stat Signaling Pathway (AID 446).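 Also: ME-180 cervical cancer cells given 40 pM IL-6 alongside compound; SIE-controlled beta-lactamase reporter measured as 460/530 nm FRET emission ratio; % is scaled to controls: 0 for no effect and ±100 for the full control effect.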 To be noted: ME-180 (cervical carcinoma) SIE beta-lactamase reporter, IL-6 stimulated, 5 h; at 7.69 µM (top of the series) unless noted. A digest of the protocol:
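IL-6/STAT signaling read in ME-180 cells via an SIE beta-lactamase reporter. Stimulus was 40 pM IL-6 (its AC50) for 5 hrs, so both activation and inhibition register.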

Test [6] addresses Glucocorticoid receptor (Homo sapiens) (UniProt P04150). The test is described as follows: GR-GFP Redistribution (AID 450;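 active = compounds whose dose series gives a full or clear partial fitted curve of increased nuclear translocation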; also: potency is read from the fitted curve at half-maximal effect). To be noted: U2OS GR-GFP nuclear translocation, laser cytometry, 2 h.
For test [7] the target is unchanged. The test is described as follows: GR-EFC Redistribution (AID 451; calls by dose curve; also: potency is read from the fitted curve at half-maximal effect). To be noted: CHO-K1 GR-EFC translocation, beta-gal luminescence, 2 h. A digest of the protocol:
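CHO-K1 cells expressing nuclear EA and GR-ED fragments of b-gal; compounds titrated up to 46 uM final, 2 h at 37 C. GR nuclear translocation read as complemented b-gal luminescence after 1 h RT detection.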

Test [8] concerns the target Mitogen-activated protein kinase 10 (Mus musculus) (UniProt Q61831). Nature of the test: JNK3 AlphaScreen Assay (AID 530).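 Also: kinase came from lysate of stimulated human HepG2 cells; signal reports phosphorylation of biotinylated GST-cJun 1-79 at Ser73 with 10 µM ATP; % is scaled to controls: 0 for no effect and ±100 for the full control effect.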 As to conditions: JNK3 lysate, c-Jun phosphorylation; series mostly up to 57.1 µM. In outline: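 Pre-activated (IL-1β/TNFα) JNK3 in HepG2 lysates phosphorylates biotin-GST-cJun(1-79), 10 uM ATP; anti-phospho-cJun(Ser73) AlphaScreen read at room temperature, pH 7.6 Tris buffer. Compounds pre-incubated 15 min as titrations.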

Test [9] deals with 3',5'-cyclic-AMP phosphodiesterase 4B (Homo sapiens) (UniProt Q07343). The test is described as follows: qHTS Assay for Inhibitors of PDE-IV (AID 607; active = well fitted activation curve with a large enough effect in the main read-out, with a control signal flat, not every such curve was filed as active; also: % of control where 0% means no effect). To be noted: HEK293 ACTOne CNG channel cells, membrane potential fluorescence; series mostly up to 22.9 µM. In outline:
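Live HEK293 cells with a modified cyclic nucleotide-gated (CNG) channel report intracellular cAMP via membrane-potential dye fluorescence (ex 535/em 590 nm). Endogenous PDE-IV was targeted. Compounds were tested at up to 22.9 uM final; RO 20-1724 100 uM served as control.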
A general note: qHTS replaces the single test concentration by a dilution series.

Glucocorticoid receptor (Homo sapiens), sequence (P04150 whole entry, looked up): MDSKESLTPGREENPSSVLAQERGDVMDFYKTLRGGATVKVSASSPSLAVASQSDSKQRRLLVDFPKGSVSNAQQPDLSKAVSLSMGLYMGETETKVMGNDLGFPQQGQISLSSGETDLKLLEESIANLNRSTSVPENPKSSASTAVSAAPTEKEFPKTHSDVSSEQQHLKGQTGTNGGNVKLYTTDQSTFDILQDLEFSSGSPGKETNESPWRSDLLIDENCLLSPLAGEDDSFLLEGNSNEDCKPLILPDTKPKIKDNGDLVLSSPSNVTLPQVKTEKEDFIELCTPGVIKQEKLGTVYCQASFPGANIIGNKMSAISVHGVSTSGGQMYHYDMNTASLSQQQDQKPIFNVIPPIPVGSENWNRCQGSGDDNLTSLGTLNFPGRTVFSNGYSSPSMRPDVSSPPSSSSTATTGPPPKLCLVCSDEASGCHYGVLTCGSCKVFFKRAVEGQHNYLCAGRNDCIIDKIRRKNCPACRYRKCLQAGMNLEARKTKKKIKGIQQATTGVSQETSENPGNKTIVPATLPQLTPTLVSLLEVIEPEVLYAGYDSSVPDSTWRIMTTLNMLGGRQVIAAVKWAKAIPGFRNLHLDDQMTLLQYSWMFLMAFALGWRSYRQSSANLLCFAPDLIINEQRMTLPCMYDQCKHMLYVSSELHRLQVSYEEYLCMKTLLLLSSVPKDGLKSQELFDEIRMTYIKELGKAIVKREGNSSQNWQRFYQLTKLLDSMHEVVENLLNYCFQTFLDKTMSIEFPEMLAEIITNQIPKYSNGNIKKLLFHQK
Cytochrome P450 1A2 (Homo sapiens), sequence (P05177 whole entry, looked up): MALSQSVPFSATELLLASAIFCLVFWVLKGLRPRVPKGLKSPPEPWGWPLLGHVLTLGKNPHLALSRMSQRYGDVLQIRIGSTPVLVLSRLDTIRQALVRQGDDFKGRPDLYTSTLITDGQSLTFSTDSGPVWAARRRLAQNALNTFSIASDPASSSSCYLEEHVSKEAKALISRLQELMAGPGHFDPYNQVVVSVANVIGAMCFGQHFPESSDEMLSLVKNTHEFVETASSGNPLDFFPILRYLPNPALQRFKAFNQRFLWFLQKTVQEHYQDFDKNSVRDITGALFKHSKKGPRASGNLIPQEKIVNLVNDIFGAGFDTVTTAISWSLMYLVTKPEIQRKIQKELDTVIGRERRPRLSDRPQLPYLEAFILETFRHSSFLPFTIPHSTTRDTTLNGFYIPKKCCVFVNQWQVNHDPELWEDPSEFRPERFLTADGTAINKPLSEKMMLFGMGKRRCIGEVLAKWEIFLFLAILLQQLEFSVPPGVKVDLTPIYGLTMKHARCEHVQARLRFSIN
3',5'-cyclic-AMP phosphodiesterase 4B (Homo sapiens), sequence (Q07343 whole entry, looked up): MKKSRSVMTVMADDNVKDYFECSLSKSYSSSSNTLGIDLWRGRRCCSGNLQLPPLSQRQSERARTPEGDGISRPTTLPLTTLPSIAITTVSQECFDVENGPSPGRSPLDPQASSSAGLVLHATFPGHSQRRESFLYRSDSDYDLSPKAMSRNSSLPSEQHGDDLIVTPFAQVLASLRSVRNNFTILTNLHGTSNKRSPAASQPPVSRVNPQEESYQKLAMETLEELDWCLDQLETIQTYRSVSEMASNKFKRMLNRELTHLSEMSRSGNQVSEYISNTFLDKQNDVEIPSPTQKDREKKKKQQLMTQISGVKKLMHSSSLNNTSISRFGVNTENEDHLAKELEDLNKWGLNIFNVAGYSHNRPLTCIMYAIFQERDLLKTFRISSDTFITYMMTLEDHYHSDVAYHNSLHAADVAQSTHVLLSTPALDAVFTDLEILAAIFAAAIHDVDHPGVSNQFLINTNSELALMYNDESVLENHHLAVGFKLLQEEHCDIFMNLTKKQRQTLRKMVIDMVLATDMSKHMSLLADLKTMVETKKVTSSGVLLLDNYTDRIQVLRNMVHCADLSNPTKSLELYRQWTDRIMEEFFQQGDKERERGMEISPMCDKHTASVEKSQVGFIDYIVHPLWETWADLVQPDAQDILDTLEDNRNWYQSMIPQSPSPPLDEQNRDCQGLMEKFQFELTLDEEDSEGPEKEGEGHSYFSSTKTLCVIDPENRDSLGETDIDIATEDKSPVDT
Lysosomal acid glucosylceramidase (Homo sapiens), sequence (P04062 whole entry, looked up): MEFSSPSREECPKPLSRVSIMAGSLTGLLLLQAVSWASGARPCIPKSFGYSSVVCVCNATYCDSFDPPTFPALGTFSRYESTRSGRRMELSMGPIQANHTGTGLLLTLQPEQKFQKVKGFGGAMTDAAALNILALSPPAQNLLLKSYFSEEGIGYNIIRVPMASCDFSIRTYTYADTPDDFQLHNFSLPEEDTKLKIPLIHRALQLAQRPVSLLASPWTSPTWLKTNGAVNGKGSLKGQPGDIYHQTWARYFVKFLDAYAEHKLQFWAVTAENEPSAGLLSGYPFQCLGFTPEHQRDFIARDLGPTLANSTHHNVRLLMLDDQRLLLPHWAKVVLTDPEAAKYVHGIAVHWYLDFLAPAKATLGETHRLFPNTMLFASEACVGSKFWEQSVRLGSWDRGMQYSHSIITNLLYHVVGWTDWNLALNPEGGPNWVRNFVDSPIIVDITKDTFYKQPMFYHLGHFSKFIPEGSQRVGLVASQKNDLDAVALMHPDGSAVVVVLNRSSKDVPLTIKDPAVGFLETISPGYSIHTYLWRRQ

Regarding `Cc1ccc(C2(c3ccc(C)c(O)c3C)CCN(C)CC2)c(C)c1O`, the Potency in [1] was greater than 11.4 µM; in test [3] it was 5.01 µM (active); in [6] it was greater than 46 µM; in test [7], greater than 9.22 µM. In addition, the activity change, negative = inhibition is 2.94% in test [2], 3.1% in [4] and 1.97% [at 11.4 µM] in [8]. Besides, the activity, negative = inhibition in [5] is 3.48%. Moreover, in test [9], the call was inactive.

Source of the values: PubChem BioAssay (NCATS).
